Screening results (PubChem BioAssay)
Most compounds without a hit are left out; they make up all but 12% or so of the library.
JMJD2A Tudor: blocks the human JMJD2A Tudor domain; Potency, µM (top dose mostly 114 µM), for the others: top-dose activity change, negative = inhibition, most hits filed as inhibitors; AlphaScreen JMJD2A-Tudor / H3K4me3 peptide binding; AID 504339; 4.4% of 390,000 active; O75164; also: % is scaled to controls: 0 for no effect and ±100 for the full control effect; nearly all actives have a fitted effect of over 50% in size
Sfp PPTase inh: Sfp phosphopantetheinyl transferase inhibition; Q9F4F7; Biochemical Sfp PPTase activity, qHTS; Potency, µM, inactives show largest response in the series, negative = inhibition, most hits filed as inhibitors; 3.5% of 310,000 active; AID 1490;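 also: the enzyme is Sfp with the accession as filed and its product quenches rhodamine fluorescence; 0% = enzyme reaction without inhibitor and -100% = no enzyme wells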
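After 15 min at room temperature with compound, 15 nM Sfp received 5 uM rhodamine-CoA plus 12.5 uM BHQ-2-ybbR (50 mM Hepes pH 7.6, 10 mM MgCl2). Rate came from the fluorescence difference over 30 min, ex 525/em 598 nm.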
BAZ2B inh: inhibitors of human BAZ2B bromodomain; AlphaScreen BAZ2B-H3K14Ac peptide displacement; Q9UIF8; AID 504333; Potency, µM (titrated, usually from 114 µM), for the others: at the highest dose activity change, negative = inhibition, usual class: inhibitors; 4.4% of 360,000 active; also: % is scaled to controls: 0 for no effect and ±100 for the full control effect; nearly all actives have a fitted effect of over 60% in size
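Protein-peptide AlphaScreen: BAZ2B 50 nM, b-H3K14Ac 50 nM, 1x PBS pH 7.4 + 0.01% Tween-20. Preincubation 30 min RT; cpd 30 min RT (top 110 uM); beads 20 min RT, light-protected.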
G9a block: blocks human histone lysine methyltransferase G9a. Q96KQ7. G9a H3K9 monomethylation, AlphaScreen, 2 h. Potency, µM (titrated, usually from 102 µM), for the others: at the top dose activity, negative = inhibition, usual class: inhibitors. 8.8% of 350,000 active; also: % is scaled to controls: 0 for no effect and ±100 for the full control effect; nearly all actives have a fitted effect of over 75% in size
Target sequence (Q96KQ7 913-1193 limits assumed): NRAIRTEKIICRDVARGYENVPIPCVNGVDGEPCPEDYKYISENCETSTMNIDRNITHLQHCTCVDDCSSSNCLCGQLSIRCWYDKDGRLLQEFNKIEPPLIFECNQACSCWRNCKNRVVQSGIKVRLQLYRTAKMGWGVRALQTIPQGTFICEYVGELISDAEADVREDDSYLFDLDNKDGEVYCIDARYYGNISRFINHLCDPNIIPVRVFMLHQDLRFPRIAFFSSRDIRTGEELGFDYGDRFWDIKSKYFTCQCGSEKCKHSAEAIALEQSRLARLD
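G9a (20 nM) preincubated 15 min RT with compounds, then 500 nM biotinylated H3K9 peptide and 20 uM SAM added; 2 h RT reaction. Monomethyl-H3K9 product detected by AlphaScreen with anti-H3K9me1 antibody, streptavidin donor and anti-rabbit IgG acceptor beads.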
HP1b binding inh: blocks HP1-beta chromodomain binding to methylated histone tails; 0.56% of 390,000 active; AlphaScreen HP1-beta / biotin-H3K9me3 peptide binding; Potency, µM (series often up to 114 µM), without a hit: at the top dose activity change, negative = inhibition, hits mostly inhibitors; P83916; also: nearly all actives have a fitted effect of over 70% in size
Target sequence (P83916 whole entry, looked up): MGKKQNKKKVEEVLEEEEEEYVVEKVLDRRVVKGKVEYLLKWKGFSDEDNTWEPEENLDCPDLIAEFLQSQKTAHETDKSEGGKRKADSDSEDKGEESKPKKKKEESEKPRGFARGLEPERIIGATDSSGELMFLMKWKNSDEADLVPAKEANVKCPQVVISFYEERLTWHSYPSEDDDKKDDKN
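AlphaScreen: HP1-beta (50 nM) preformed 30 min with biotin-H3(1-18)K9me3 peptide (50 nM) in PBS pH 7.4, 0.01% Tween-20. Compound added for 30 min at RT, then streptavidin donor/nickel chelate acceptor beads (10 ug/mL) for 30 min.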
L3MBTL1 block: blocks human L3MBTL1 | Q9Y468 | AlphaScreen L3MBTL1–H3K9me1 peptide binding | Potency, µM (titrated, usually from 57.1 µM), for inactives: top-dose activity, negative = inhibition, actives largely listed as inhibitors | 0.66% of 230,000 active | AID 485360; also: % is scaled to controls: 0 for no effect and ±100 for the full control effect; nearly all actives have a fitted effect of over 60% in size
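Displacement of a biotinylated histone H3(1-15) peptide monomethylated at Lys9 (75 nM) from L3MBTL1 (50 nM) was measured by AlphaScreen after a 30 min room-temperature compound incubation; cefsulodin titration served as intraplate control.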
Starred values were filed as active, the others as inactive; ? = inconclusive; nt = not tested or not shown; ! = a repeat was not active; [ ] = remark or other dose. Calls follow the shape of the dose curve; as a rule, active = well fitted curve in the direction sought with a large enough effect; inconclusive = small, poorly fitted or top-dose-only effect, or another doubt; inactive = no such curve, though single readings can be large; an effect the other way counts as inactive or inconclusive. Potency is read from the fitted curve at half-maximal effect.

SMILES	JMJD2A Tudor	Sfp PPTase inh	BAZ2B inh	G9a block	HP1b binding inh	L3MBTL1 block
Clc1ccc2[nH]c3c(c2c1)CCNC3	-17.6%	2.9%	-25.5%	79.4µM*	15.1%	nt
COc1ccc(C(=O)N/N=C/C23CC[C@@H](O)CC2(O)CC[C@@H]2[C@@H]3CCC3(C)C(C4=CC(=O)OC4)CCC23O)cc1 (some centres undefined)	-35.1%	-0.3%	-13.0%	50.1µM*	-3.9%	nt
COc1ccc2c(c1)[nH]c1c(C)nccc12	-20.6%	16.4%	?	12.6µM*!	59.8%	8.7%
C[N+]1([O-])[C@@H]2CC(OC(=O)[C@@H](CO)c3ccccc3)C[C@@H]1[C@H]1O[C@H]12 (some centres undefined)	nt	0.1%	nt	8.9%[59 µM]	nt	nt
COc1ccccc1OCC(=O)N1CCCC(N(C)Cc2ccccc2)C1 (centres undefined)	-11.7%	4.8%	-5.2%	nt	45.1%	nt
C[C@@H]1CC2(CCCC[N+]2(C)C)C[C@H]1C	?	18.1%	-17.1%	11.2µM*	-2.2%	nt
COc1ccc(CN2C(=O)NC(=O)/C(=C/c3ccc([N+](=O)[O-])s3)C2=O)cc1	22.4µM*	20µM*	25.1µM*	8.91µM*	28.2µM*	28.2µM*
Cc1cccc(OCC(=O)N2CCN(Cc3ccc([N+](=O)[O-])cc3)CC2)c1	10µM*	11.6%	-1.0%	0.2%	?	8.6%
CCC(C)C1N=C(c2ccccc2)c2cc(Cl)ccc2N(CC(=O)NCc2ccco2)C1=O (centres undefined)	-6.9%	1.1%	6.5%	4.0%	69.2%	nt
Cc1[nH]nc2ccc(-c3cncc(OC[C@@H](N)Cc4c[nH]c5ccccc45)c3)cc12	35.5µM*	nt	nt	nt	-35.8%	nt
COc1ccc(OCC(=O)N2CCN(C(C)C)CC2)cc1	1.41µM*	-19.3%	56.2µM*	10µM*	?	?
O=[As](O)(O)c1ccc(N=Nc2ccc(O)cc2)cc1	-12.0%	-4.1%	-17.0%	-6.8%	-1.5%	-3.8%
O=C1NC(=S)NC(=O)C1=Cc1ccc2c(c1)CCN2CCCCl	7.94µM*	15.8µM*	25.1µM*	10µM*	?	nt
O=C(Nc1nn[nH]n1)c1cccc([N+](=O)[O-])c1	22.4µM*	-26.8%	79.4µM*	25.1µM*	19.6%	4.9%
Cc1ccc(S(=O)(=O)N[C@@H](CCCCN)C(=O)CCl)cc1	?	-23.2%	nt	28.2µM*	59.1%	nt
O=C1NC(=O)N(Cc2ccco2)C(=O)/C1=C\c1cccn1CCOc1ccc(Cl)cc1	?	44.7µM*	39.8µM*	-5.8%[59 µM]	6.5%	-17.5%
C1=C(c2c[nH]c3ccccc23)CCN(Cc2ccccc2)C1	-21.6%	11.9%	-19.6%	-46.8%	-0.6%	nt
O=C(CN1CCOCC1)c1ccc(Br)cc1	79.4µM*	-8.6%	-15.9%	?	21.8%	nt
Cc1ccc(N2C(=O)/C(=C/N3CCN(C(=O)c4ccco4)CC3)C(=O)NC2=S)cc1C	-13.5%	44.7µM*	-31.2%	54.4%[12.7 µM]	4.6%	3.2%
C[C@H]1CN([C@@H](C)CO)C(=O)c2cc(NC(=O)Nc3cccc4ccccc34)ccc2O[C@@H]1CN(C)Cc1ccc(-c2ccccc2)cc1	?	nt	nt	nt	-4.6%	-10.4%
O=c1[nH]c(O)c(C=Nc2ccccc2[N+](=O)[O-])c(=O)[nH]1	nt	-7.5%	-3.3%	70.8µM*	nt	?
COCCNCCOc1ccc(C(C)(C)c2ccccc2)cc1	31.6µM*	-22.7%	?	11.2µM*	?	3.7%
O=c1[nH]c2sccc2c2ccccc12	nt	4.9%	nt	nt	nt	nt
CC(C)(C)NC[C@H](O)c1cc(Cl)c(N)c(Cl)c1	nt	5.2%	nt	20.3%[21.5 µM]	nt	nt
O=C1Nc2ccc(Cl)cc2C(c2ccccc2Cl)=NC1O (centres undefined)	nt	5.1%	nt	18.8%[59 µM]	nt	nt
SMILES	JMJD2A Tudor	Sfp PPTase inh	BAZ2B inh	G9a block	HP1b binding inh	L3MBTL1 block
COc1cc2c(c3oc4cccc(O)c4c(=O)c13)C1C=CO[C@@H]1O2 (some centres undefined)	nt	1.4%	nt	nt	nt	nt
O=C(O)c1cc[c]([Hg][Cl])cc1	0.891µM*	nt	1.26µM*	1µM*!	?	8.2%
CCOc1ccc(CN(CCc2ccc3c(c2)OCO3)Cc2ccc(CC)cc2)cc1	22.4µM*	nt	70.8µM*	?	-21.5%	nt
CN(C)C1C(=O)C(C(N)=O)=C(O)[C@@]2(O)C(=O)C3=C(O)c4c(O)cccc4[C@](C)(O)C3C(O)C12 (some centres undefined)	nt	-64.5%	nt	?	nt	nt
O=P(NS(=O)(=O)c1ccc(Br)cc1)(Oc1ccccc1)Oc1ccccc1	-11.7%	12.6%	?	-12.2%[12.7 µM]	12.8%	nt
Cn1c(=O)oc2cc(S(=O)(=O)N3CCc4ccccc43)ccc21	0.7%[11.4 µM]	14.2%	-38.8%	33.6%	79.8%	-11.9%
Cc1ccc(-c2n[nH]c(=S)n2-c2ccccc2)cc1	20µM*	79.4µM*	10.0%	1.26µM*	2.5%	-1.5%
CN(C)c1ccc(C(O)P(=O)(OCc2ccccc2)c2ccc(N(C)C)cc2)cc1 (centres undefined)	89.1µM*	-7.1%	39.8µM*	14.9%[12.7 µM]	?	-1.5%
CC(C)(C)C(O)C(Cc1ccc(Cl)cc1Cl)n1cncn1 (centres undefined)	nt	21.6%	nt	nt	nt	nt
COc1ccc(/C=N/NC(=O)c2cccc([N+](=O)[O-])c2)cc1OC	-6.5%	7.1%	-15.4%	nt	43.3%	7.9%
C[C@H]1CO1	nt	4.2%	nt	nt	nt	nt
Cc1ccc(-c2nnc(Nc3ccc(O)cc3)c3ccccc23)cc1S(=O)(=O)N1CCOCC1	?	nt	-19.6%	3.9%[59 µM]	13.3%	nt
CCOP(=O)(OCC)O/C(=C/Cl)c1ccc(Cl)cc1Cl	nt	15.6%	nt	-4.7%[12.7 µM]	nt	nt
Cc1ncsc1CCOC(=O)c1ccc([N+](=O)[O-])cc1	?	5.8%	?	?	-33.2%	-15.1%
COc1cc(CC2(CCc3ccncc3)C(=O)N(C)C(=O)N(C)C2=O)cc(OC)c1OC	-16.2%	-2.2%	-14.5%	22.4µM*	19.9%	5.5%
O=C(CC[N+](=O)[O-])OCC1OC(O)C(OC(=O)CC[N+](=O)[O-])[C@@H](OC(=O)CC[N+](=O)[O-])C1OC(=O)CC[N+](=O)[O-] (some centres undefined)	nt	-5.7%	nt	nt	nt	nt
